Results: PubChem BioAssay (Tox21)
Results filed as inconclusive are left out. Entries that show only a call come without a potency. Values without a mark were called inactive. Active and inactive are the calls of the source. Unless noted, calls follow the shape of the full dose curve.

Assays:
[1] = qHTS assay to identify small molecule agonists of the peroxisome proliferator-activated receptor delta (PPARd) signaling pathway - cell viability counter screen (AID 743211; active = well fitted curve in the direction sought with a large enough effect in the repeat runs; an effect the other way counts as inactive or inconclusive; also: nearly all actives have a fitted effect of over 55% in size; also: potency is read from the fitted curve at half-maximal effect)
Summary of the method: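 PPARd-bla HEK293H cells (UAS-beta-lactamase reporter) were treated with compounds for 17 h at 37 C. Viability was then read in the same wells by CellTiter-Glo luminescence after 30 min at room temperature.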

[2] = target: Peroxisome proliferator-activated receptor delta (Homo sapiens) (UniProt Q03181); assay: qHTS assay to identify small molecule agonists of the peroxisome proliferator-activated receptor delta (PPARd) signaling pathway (AID 743212)
Peroxisome proliferator-activated receptor delta (Homo sapiens), sequence (Q03181 whole entry, looked up): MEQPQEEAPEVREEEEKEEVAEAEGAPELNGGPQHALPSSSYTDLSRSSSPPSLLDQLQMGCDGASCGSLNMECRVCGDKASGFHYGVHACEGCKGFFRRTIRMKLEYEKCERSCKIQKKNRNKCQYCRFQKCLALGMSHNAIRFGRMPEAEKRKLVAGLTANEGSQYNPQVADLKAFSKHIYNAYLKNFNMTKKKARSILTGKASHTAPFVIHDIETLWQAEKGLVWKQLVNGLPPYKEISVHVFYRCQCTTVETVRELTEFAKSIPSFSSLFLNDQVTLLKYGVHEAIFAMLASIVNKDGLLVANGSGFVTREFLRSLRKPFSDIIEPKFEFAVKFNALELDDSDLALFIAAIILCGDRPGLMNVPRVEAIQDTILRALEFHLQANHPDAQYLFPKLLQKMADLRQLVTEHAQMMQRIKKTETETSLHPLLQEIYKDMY
Summary of the method: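 HEK293H UAS-bla reporter cells, human PPARd system; compounds delivered in DMSO after 5 h plating, then at 37 C. Beta-lactamase FRET read, 2 h RT substrate step.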

[3] = qHTS assay to identify small molecule antagonists of the peroxisome proliferator-activated receptor delta (PPARd) signaling pathway - cell viability counter screen (AID 743213; active = well fitted curve in the direction sought with a large enough effect in the repeat runs; an effect the other way counts as inactive or inconclusive; also: nearly all actives have a fitted effect of over 50% in size)
Summary of the method: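 Cytotoxicity counter screen: CellTiter-Glo luminescence read 30 min after addition, in the same wells as the reporter assay. There, PPARd UAS-bla HEK293H cells (3000/well) were treated 17 h at 37 C with compound and 300 nM L165041.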

[4] = target: Peroxisome proliferator-activated receptor delta (Homo sapiens) (UniProt Q03181); assay: qHTS assay to identify small molecule antagonists of the peroxisome proliferator-activated receptor delta (PPARd) signaling pathway (AID 743215; active = well fitted inhibition curve with a large enough effect in the signal ratio in the repeat runs, not every such curve was filed as active; the % refers to the signal ratio;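 also: cells stimulated with agonist L165041 at 300 nM final during compound exposure; series mostly up to about 62 µM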)
Summary of the method: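 PPARd UAS-bla HEK293H cells were pre-incubated 5 h at 37 C, then given test compounds in DMSO plus agonist L165041 (300 nM final). After 17 h at 37 C, beta-lactamase FRET substrate was added; fluorescence read after 2 h at room temperature.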

[5] = target: Bile acid receptor (Homo sapiens) (UniProt Q96RI1); assay: qHTS assay to identify small molecule antagonists of the farnesoid-X-receptor (FXR) signaling pathway (AID 743217; active = well fitted inhibition curve with a large enough effect in the signal ratio in the repeat runs, not every such curve was filed as active; the % refers to the signal ratio; also: potency is read from the fitted curve at half-maximal effect)
Bile acid receptor (Homo sapiens), sequence (Q96RI1 whole entry, looked up): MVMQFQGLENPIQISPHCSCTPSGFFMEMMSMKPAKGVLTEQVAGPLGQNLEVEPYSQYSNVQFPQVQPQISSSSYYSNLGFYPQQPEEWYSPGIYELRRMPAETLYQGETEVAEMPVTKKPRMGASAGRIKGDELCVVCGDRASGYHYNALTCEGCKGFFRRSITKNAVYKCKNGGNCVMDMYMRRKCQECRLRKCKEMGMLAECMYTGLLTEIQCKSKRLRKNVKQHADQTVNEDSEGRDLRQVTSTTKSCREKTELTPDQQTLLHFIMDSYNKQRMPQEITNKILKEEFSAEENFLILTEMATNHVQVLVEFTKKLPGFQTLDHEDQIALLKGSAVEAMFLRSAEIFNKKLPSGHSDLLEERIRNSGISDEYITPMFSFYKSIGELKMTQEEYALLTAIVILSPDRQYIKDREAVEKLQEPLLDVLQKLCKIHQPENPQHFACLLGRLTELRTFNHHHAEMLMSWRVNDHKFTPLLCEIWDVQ
Summary of the method: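 FXR-UAS-bla HEK 293T cells pre-incubated 5 h at 37 °C, then exposed to compounds with chenodeoxycholic acid (50 uM final) for 16 h at 37 °C. Beta-lactamase reporter read by LiveBLAzer B/G FRET substrate fluorescence after 2 h at room temperature.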

[6] = qHTS assay to identify small molecule agonists of the farnesoid-X-receptor (FXR) signaling pathway - cell viability counter screen (AID 743218; active = well fitted curve in the direction sought with a large enough effect in the repeat runs; an effect the other way counts as inactive or inconclusive; also: nearly all actives have a fitted effect of over 45% in size; also: potency is read from the fitted curve at half-maximal effect)
Summary of the method: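 FXR-UAS-bla HEK 293T cells, plated 5 h at 37 C, were exposed to compounds for 16 h at 37 C. CellTiter-Glo was then added to the same wells as the bla readout; luminescence read after 30 min at room temperature.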

[7] = target: Bile acid receptor (Homo sapiens) (UniProt Q96RI1); assay: qHTS assay to identify small molecule agonists of the farnesoid-X-receptor (FXR) signaling pathway (AID 743220; active = well fitted activation curve with a large enough effect in the signal ratio in the repeat runs, not every such curve was filed as active; the % refers to the signal ratio)
Summary of the method: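 Beta-lactamase reporter under UAS control in GeneBLAzer FXR HEK 293T cells (5000/well) measured with LiveBLAzer FRET substrate after 2 h at room temperature. Compound exposure lasted 16 h at 37C.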

[8] = qHTS assay to identify small molecule antagonists of the farnesoid-X-receptor (FXR) signaling pathway - cell viability counter screen (AID 743221; active = well fitted cell-killing curve with a large enough effect in the repeat runs, not every such curve was filed as active; also: nearly all actives have a fitted effect of over 50% in size; also: potency is read from the fitted curve at half-maximal effect)
Summary of the method: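 FXR-UAS-bla HEK 293T cells were treated with test compounds plus chenodeoxycholic acid (50 uM final) for 16 h at 37 C. Cell viability in the same wells was then read as CellTiter-Glo luminescence after 30 min at room temperature.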

[9] = target: Vitamin D3 receptor (Homo sapiens) (UniProt P11473); assay: qHTS assay to identify small molecule agonists of the vitamin D receptor (VDR) signaling pathway (AID 743222)
Vitamin D3 receptor (Homo sapiens), sequence (P11473 whole entry, looked up): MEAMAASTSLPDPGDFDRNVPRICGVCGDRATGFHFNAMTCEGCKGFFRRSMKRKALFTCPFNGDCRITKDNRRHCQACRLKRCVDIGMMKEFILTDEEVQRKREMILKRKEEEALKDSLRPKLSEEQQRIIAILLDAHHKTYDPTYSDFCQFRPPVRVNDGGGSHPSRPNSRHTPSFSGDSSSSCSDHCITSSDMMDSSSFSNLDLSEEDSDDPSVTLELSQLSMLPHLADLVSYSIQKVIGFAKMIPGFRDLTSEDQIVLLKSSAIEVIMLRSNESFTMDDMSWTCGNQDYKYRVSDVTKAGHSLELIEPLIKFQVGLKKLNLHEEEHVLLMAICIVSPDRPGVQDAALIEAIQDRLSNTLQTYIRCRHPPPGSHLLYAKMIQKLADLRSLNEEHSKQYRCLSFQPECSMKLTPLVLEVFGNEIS
Summary of the method: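 VDR-bla cells were plated 4 h at 37C/5% CO2, then exposed to compounds in DMSO for 16 h. After LiveBLAzer B/G FRET substrate addition and 2 h at room temperature, beta-lactamase reporter fluorescence was read.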

[10] = qHTS assay to identify small molecule agonists of the vitamin D receptor (VDR) signaling pathway - cell viability counter screen (AID 743224; active = well fitted curve in the direction sought with a large enough effect in the repeat runs; an effect the other way counts as inactive or inconclusive; also: series mostly up to about 63 µM; nearly all actives have a fitted effect of over 50% in size)
Summary of the method: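 VDR-bla cells were preincubated 4 h at 37C/5% CO2, then exposed to compounds for 16 h. After the 2 h room-temperature bla FRET read, CellTiter-Glo was added to the same wells and luminescence read after 30 min.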

[11] = qHTS assay to identify small molecule antagonists of the vitamin D receptor (VDR) signaling pathway - cell viability counter screen (AID 743225; active = well fitted curve in the direction sought with a large enough effect in the repeat runs; an effect the other way counts as inactive or inconclusive; also: nearly all actives have a fitted effect of over 50% in size)
Summary of the method: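 VDR-bla HEK 293T cells, 4 h pre-incubation at 37C, then compound plus 1-alpha,25-dihydroxyvitamin D3 (3 nM final) for 16 h. After the beta-lactamase FRET read, CellTiter-Glo was added to the same wells; luminescence after 30 min at room temperature.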

[12] = qHTS assay to identify small molecule agonists of the NFkB signaling pathway - cell viability counter screen (AID 1159515); also: nearly all actives have a fitted effect of over 55% in size; also: potency is read from the fitted curve at half-maximal effect
Summary of the method: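 NFkB-bla ME-180 cells, 2,000/well, were plated overnight at 37 C, 5% CO2, then exposed to compounds in DMSO for 5 hr. After the bla FRET read, CellTiter-Glo was added to the same wells; luminescence was read after 30 min at room temperature.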

[13] = qHTS assay to identify small molecule agonists of the endoplasmic reticulum stress response signaling pathway (AID 1159516; active = well fitted activation curve with a large enough effect in the signal ratio in the repeat runs, not every such curve was filed as active; the % refers to the signal ratio)
Summary of the method: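 CellSensor ESRE-bla HeLa cells, carrying a beta-lactamase reporter driven by the ER stress response element, were plated overnight and exposed to compounds for 5 hr at 37 C. Reporter activity was read as FRET substrate fluorescence after 2 hr at room temperature.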

[14] = qHTS assay to identify small molecule antagonists of the retinoid-related orphan receptor gamma (ROR-gamma) signaling pathway - cell viability counter screen (AID 1159520; active = well fitted curve in the direction sought with a large enough effect in the repeat runs; an effect the other way counts as inactive or inconclusive; also: nearly all actives have a fitted effect of over 50% in size)
Summary of the method: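 Cytotoxicity was read from cellular ATP (CellTiter-Glo luminescence) after 16 hr at 37 C with 1 uM doxycycline induction. The inducer was added 2 hr after compound transfer to Tet-on ROR gamma CHO cells.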

[15] = target: Nuclear receptor ROR-gamma (Homo sapiens) (UniProt P51449); assay: qHTS assay to identify small molecule antagonists of the retinoid-related orphan receptor gamma (ROR-gamma) signaling pathway (AID 1159521; active = well fitted curve in the direction sought with a large enough effect in the repeat runs; an effect the other way counts as inactive or inconclusive; also: nearly all actives have a fitted effect of over 50% in size; also: potency is read from the fitted curve at half-maximal effect)
Summary of the method: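 Tet-on RORγ CHO cells carrying a ROR response element–luciferase reporter were pretreated with compounds for 2 h, then induced with 1 uM (final) doxycycline hyclate for 16 h at 37 C. Antagonism was read as decreased ONE-Glo luminescence.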

[16] = qHTS assay to identify small molecule agonists of the AP-1 signaling pathway - cell viability counter screen (AID 1159525); also: nearly all actives have a fitted effect of over 55% in size
Summary of the method: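 Luminescent ATP readout (Cell Titer Glo, 30 min RT), normalised to DMSO and tetra n-octyl ammonium bromide controls. Cells were ME-180 AP-1-bla in 0.5% dialyzed FBS Opti-MEM, with a 5 h, 37 °C compound exposure.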

[17] = qHTS assay to identify small molecule agonists of the AP-1 signaling pathway (AID 1159526)
[18] = target: Retinoic acid receptor RXR-alpha (Homo sapiens) (UniProt P19793); assay: qHTS assay to identify small molecule agonists of the RXR signaling pathway (AID 1159527); also: nearly all actives have a fitted effect of over 35% in size
Retinoic acid receptor RXR-alpha (Homo sapiens), sequence (P19793 whole entry, looked up): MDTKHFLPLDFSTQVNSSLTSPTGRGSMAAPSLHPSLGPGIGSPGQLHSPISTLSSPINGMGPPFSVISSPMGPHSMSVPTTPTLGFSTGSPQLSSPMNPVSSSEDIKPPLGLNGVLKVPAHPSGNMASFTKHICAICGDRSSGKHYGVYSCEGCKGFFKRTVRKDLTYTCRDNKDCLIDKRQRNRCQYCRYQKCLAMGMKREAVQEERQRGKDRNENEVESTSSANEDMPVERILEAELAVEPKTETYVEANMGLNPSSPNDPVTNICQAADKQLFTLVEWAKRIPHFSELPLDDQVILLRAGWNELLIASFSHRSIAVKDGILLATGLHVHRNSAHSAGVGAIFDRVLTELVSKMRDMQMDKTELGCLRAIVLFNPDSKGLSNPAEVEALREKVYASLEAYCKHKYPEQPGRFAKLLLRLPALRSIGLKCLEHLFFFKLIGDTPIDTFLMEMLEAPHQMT
Summary of the method: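 GeneBLAzer RXR-alpha-UAS-bla HEK 293T cells in medium with 2% charcoal-stripped FBS, pre-incubated 5 hr at 37 C, then exposed to compounds 16 hr. Beta-lactamase reporter read by FRET substrate, 2 hr room temperature, 460/530 nm emission.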

[19] = target: Vitamin D3 receptor (Homo sapiens) (UniProt P11473); assay: qHTS assay to identify small molecule antagonists of the vitamin D receptor (VDR) signaling pathway (AID 743223; active = well fitted inhibition curve with a large enough effect in the signal ratio in the repeat runs, not every such curve was filed as active; the % refers to the signal ratio)
Summary of the method: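 VDR-bla cells were plated, incubated 4 h at 37C, then given compound and 1alpha,25-dihydroxyvitamin D3 (3 nM final). After 16 h at 37C, LiveBLAzer B/G FRET substrate was added for 2 h at room temperature and fluorescence read.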

[20] = qHTS assay to identify small molecule agonists of the endoplasmic reticulum stress response signaling pathway - cell viability counter screen (AID 1159517); also: nearly all actives have a fitted effect of over 50% in size; also: potency is read from the fitted curve at half-maximal effect
Summary of the method: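 Cells, HeLa ESRE-bla; density, 1,500/well; dosing, 5 hr at 37 C, 5% CO2; readout, CellTiter-Glo luminescence after 30 min RT.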

SMILES | Potency [1] | Potency [2] | Potency [3] | Potency [4] | Potency [5] | Potency [6] | Potency [7] | Potency [8] | Potency [9] | Potency [10] | Potency [11] | Potency [12] | Potency [13] | Potency [14] | Potency [15] | Potency [16] | Potency [17] | Potency [18] | Potency [19] | Potency [20]
CC(C)CCOC(=O)/C=C/c1ccccc1 | inactive | inactive | inactive | inactive | inactive | inactive | inactive | inactive | inactive | inactive | inactive | inactive | inactive | inactive | inactive | inactive | inactive | inactive | – | –
CC1=Nc2ccccc2C1(C)C | inactive | – | inactive | inactive | – | inactive | – | inactive | inactive | inactive | inactive | inactive | inactive | – | 17.2 µM (active) | inactive | – | – | inactive | inactive
COc1c(C)c2c(c(O)c1C/C=C(\C)CCC(=O)OCCN1CCOCC1)C(=O)OC2 | – | – | – | – | 1.5 µM (active) | – | – | – | inactive | inactive | – | inactive | inactive | – | 0.237 µM (active) | inactive | inactive | – | – | inactive
CC[C@H](C)COC(=O)/C=C/c1ccc(N=Cc2ccc(OC)cc2)cc1 | inactive | – | – | – | – | inactive | – | inactive | inactive | – | – | inactive | inactive | – | inactive | – | – | – | – | inactive
CC(=O)[C@H]1CC[C@H]2[C@@H]3CCC4=CC(=O)CC[C@]4(C)[C@H]3CC[C@]12C | 48.7 µM (active) | – | – | – | – | inactive | – | inactive | – | – | – | inactive | inactive | – | – | inactive | inactive | – | – | inactive
CN(C)CCN1CCN(c2cccc(Cl)c2)C1=O | inactive | inactive | inactive | inactive | – | inactive | – | inactive | inactive | inactive | inactive | inactive | inactive | inactive | inactive | inactive | inactive | inactive | inactive | –
COC(C)=O | inactive | inactive | inactive | inactive | – | inactive | – | inactive | – | inactive | inactive | inactive | inactive | inactive | inactive | inactive | inactive | inactive | – | –
NC(=S)NC(N)=S | inactive | – | – | – | – | inactive | – | inactive | inactive | inactive | – | inactive | inactive | – | inactive | inactive | – | – | inactive | inactive
Oc1cc(Cl)cc(Cl)c1Cl | inactive | – | inactive | – | – | inactive | – | inactive | inactive | – | inactive | inactive | inactive | – | – | inactive | – | inactive | inactive | inactive
c1ccc(SSc2ccccc2)cc1 | inactive | – | inactive | inactive | – | – | – | inactive | inactive | inactive | inactive | inactive | inactive | – | inactive | inactive | – | – | – | inactive
C/C=C/C=C/COC(=O)C(C)C | – | inactive | – | inactive | – | inactive | – | inactive | inactive | inactive | inactive | inactive | inactive | – | – | inactive | inactive | – | inactive | inactive
O=S(=O)(O)c1ccc(N=Nc2c(O)ccc3ccccc23)cc1 | inactive | inactive | – | inactive | – | 38.9 µM (active) | – | 38.9 µM (active) | inactive | inactive | – | inactive | inactive | – | – | – | inactive | – | inactive | inactive
CC[N+](CC)(CC)CCOC(=O)C(C1CCCC1)C1CCCC1 | inactive | inactive | inactive | inactive | – | inactive | – | inactive | inactive | inactive | inactive | inactive | inactive | inactive | inactive | inactive | inactive | inactive | inactive | –
COc1cc(S(=O)(=O)O)c(C)cc1N=Nc1c(O)ccc2cc(S(=O)(=O)O)ccc12 | inactive | inactive | – | inactive | – | inactive | – | inactive | inactive | inactive | inactive | inactive | inactive | – | – | inactive | inactive | inactive | inactive | inactive
CCCCCCCC | inactive | inactive | inactive | inactive | inactive | – | inactive | inactive | inactive | inactive | inactive | inactive | inactive | inactive | inactive | inactive | inactive | inactive | inactive | –
Cc1cc(C(C#N)c2ccc(Cl)cc2)c(Cl)cc1NC(=O)c1cc(I)cc(I)c1O (stereo unspecified) | – | – | – | – | – | – | – | 29.8 µM (active) | – | inactive | inactive | inactive | inactive | – | 29.8 µM (active) | inactive | – | – | – | inactive
O=[N+]([O-])c1ccc(O)cc1C(F)(F)F | – | – | inactive | inactive | inactive | inactive | – | inactive | inactive | – | – | inactive | inactive | – | 7.7 µM (active) | inactive | inactive | – | inactive | inactive
COC(=O)C1=C(C)NC(C)=C(C(=O)OCCN2CCN(C(c3ccccc3)c3ccccc3)CC2)C1c1cccc([N+](=O)[O-])c1 (stereo unspecified) | – | – | – | – | 11.9 µM (active) | – | – | – | – | inactive | inactive | inactive | inactive | – | – | inactive | – | – | – | inactive
CCCCOC(=O)CO | inactive | inactive | inactive | inactive | – | inactive | – | inactive | inactive | inactive | inactive | inactive | inactive | inactive | inactive | inactive | inactive | inactive | inactive | –
C=CC(=O)Nc1cc2c(Nc3ccc(F)c(Cl)c3)ncnc2cc1OCCCN1CCOCC1 | – | inactive | inactive | inactive | – | – | inactive | inactive | – | inactive | inactive | 15.1 µM (active) | inactive | – | inactive | – | – | – | inactive | 16.9 µM (active)
